The nature of test [1]: Viability counterscreen for antagonist of constitutive androstane receptor (CAR) against the NCATS DSHEA and TCM libraries (AID 1794837).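 Note: compound exposure lasted 24 h before viability reading; 0% is about no effect.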 A digest of the protocol: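 Cell viability, CellTiter-Fluor, Ex/Em 405/540 nm, 1 h at 37C. HepG2-CYP2B6-hCAR, 2,500 cells/well; cpds + CITCO 48 uM final (antagonist mode), 24 h, 37C/5% CO2.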
A short description of test [2]: Viability counterscreen for agonist of constitutive androstane receptor (CAR) against the NCATS DSHEA and TCM libraries (AID 1794838). Note: 0% is about no effect. A digest of the protocol:
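Viability by CellTiter-Fluor fluorescence, 405/540 nm, after 1 h at 37C. HepG2-CYP2B6-hCAR cells were exposed 24 h to test substances in presence of 0.75 uM PK11195 (final).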
On the technique in general: Counterscreens check selectivity or assay interference.

Test [3] has as its target Nuclear receptor subfamily 1 group I member 3 (Homo sapiens) (UniProt Q14994). The test is described as follows: Primary qHTS for agonist of constitutive androstane receptor (CAR) against the NCATS DSHEA and TCM libraries (AID 1794839). Note: potency is the fitted concentration of half-maximal effect. A digest of the protocol:
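Luminescence from ONE-Glo luciferase was the agonist read-out in HepG2-CYP2B6-hCAR cells exposed 24 h to test substances. Wells also held the CAR antagonist PK11195 at 0.75 µM final. Viability was by CellTiter-Fluor fluorescence.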
(In general: In qHTS, concentration-response curves come from the screen itself.)

The nature of test [4]: HepG2 viability counterscreen (readout 2: ATP content) against the NCATS DSHEA and TCM libraries (AID 1794840). Note: 0% is about no effect. A digest of the protocol: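 1,000 HepG2 cells/well, 4 h attach; compounds ~24 h, 37C/5% CO2. Readout 1: GF-AFC 25 uM final, 30 min, fluorescence 380/510 nm. Readout 2: CellTiter-Glo, 30 min RT, luminescence.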
Test [5] addresses Cytochrome P450 2D6 (Homo sapiens) (UniProt P10635). Briefly: qHTS for inhibitors of CYP2D6 against the NCATS DSHEA and TCM libraries (AID 1919972). Note: potency is the fitted concentration of half-maximal effect. The method, boiled down: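 Luminescent P450-Glo read-out of CYP2D6 turnover of a luciferin substrate after NADPH-driven reaction of 30-45 min at room temperature. Compounds were first preincubated 15 min with enzyme at titrated concentrations; quinidine was the intraplate control.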

The target of test [6] is Cytochrome P450 2C9 (Homo sapiens) (UniProt P11712). Briefly: qHTS for inhibitors of CYP2C9 against the NCATS DSHEA and TCM libraries (AID 1919973). Note: potency is the fitted concentration of half-maximal effect. The method, boiled down:
(§1)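 Luminescent P450-Glo format: compounds preincubated 15 min with enzyme and luciferin substrate, reaction run 30-45 min after NADPH regeneration solution. Intraplate controls: ketoconazole for CYP3A4 and CYP2C19, sulfaphenazole for CYP2C9.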

The nature of test [7]: KB-3-1 P-gp reporter qHTS against the NCATS DSHEA and TCM libraries (AID 1919975). Note: 0% is about no effect. A digest of the protocol: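 CellTiter-Glo luminescence viability readout; KB-3-1 parental cells, 500/well, attached ~4 h, then compound for ~72 h, 37C, 5% CO2. Bortezomib intraplate control.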
Test [8] deals with Cytochrome P450 1A2 (Homo sapiens) (UniProt P05177). The test is described as follows: qHTS for inhibitors of CYPIA2 against the NCATS DSHEA and TCM libraries (AID 1919976). Note: potency is the fitted concentration of half-maximal effect. A digest of the protocol:
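Human CYP1A2 with pro-luciferin substrate (typically 100 mM KPO4), 15 min preincubation with compound, then 1x NADPH regeneration for 30-45 min at room temperature in the dark. Luciferin quantified by luciferase luminescence; furafylline intraplate control.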

For test [9], the target named is Nuclear receptor subfamily 1 group I member 2 (Homo sapiens) (UniProt O75469). Briefly: Dual reporter qHTS for agonist of Pregnane X Receptor (hPXR) against the NCATS DSHEA and TCM libraries: Luminescence readout (AID 1920059). Note: 0% is about no effect. The method, boiled down: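 Luminescent PXR reporter read (ONE-Glo) after a CellTiter-Fluor viability read, following 24 h, 37C treatment of HepG2 cells stably carrying hPXR-Luc.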

The target is the same in test [10]. The test is described as follows: Dual reporter qHTS for antagonist of Pregnane X Receptor (hPXR) against the NCATS DSHEA and TCM libraries: Luminescence Readout (AID 1920060). Note: 0% is about no effect. The method, boiled down:
(§2)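 Rifampicin-stimulated (2 uM final) hPXR-luciferase HepG2 cells were treated for 24 h with DSNP/TCM substances. Viability came from CellTiter-Fluor fluorescence, reporter activity from ONE-Glo luminescence.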

The nature of test [11]: Dual reporter qHTS for antagonist of Pregnane X Receptor (hPXR) against the NCATS DSHEA and TCM libraries: Fluorescence Readout (AID 1920061). Note: 0% is about no effect. The method, boiled down:
as §2

Test [12] addresses Glucocorticoid receptor (Homo sapiens) (UniProt P04150). The test is described as follows: GR-GFP Redistribution (AID 450;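 active = compounds whose dose series gives a full or clear partial fitted curve of increased nuclear translocation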; note: potency is the fitted concentration of half-maximal effect). As to conditions: U2OS GR-GFP nuclear translocation, laser cytometry, 2 h.
Test [13] has the same target. The test is described as follows: GR-EFC Redistribution (AID 451; calls by dose curve; note: potency is the fitted concentration of half-maximal effect). Particulars: CHO-K1 GR-EFC translocation, beta-gal luminescence, 2 h. The method, boiled down:
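Translocation of GR-ED fusion to nuclear EA restores b-gal, read by luminescence after 1 h room-temperature detection. Engineered CHO-K1 biosensor cells, 1,000/well, exposed 2 h at 37 C to titrations up to 46 uM final.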

Test [14] deals with Mitogen-activated protein kinase 10 (Mus musculus) (UniProt Q61831). Briefly: JNK3 AlphaScreen Assay (AID 530; active = well fitted curve in either direction with a large enough effect, not every such curve was filed as active;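 note: kinase came from lysate of stimulated human HepG2 cells; signal reports phosphorylation of biotinylated GST-cJun 1-79 at Ser73 with 10 µM ATP; series mostly up to about 57 µM; % is set by controls: 0 for no effect and ±100 for the full control effect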). The method, boiled down:
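Compound titrations were preincubated 15 minutes at room temperature with substrate, antibody and pre-activated JNK3-containing HepG2 lysate. Reactions were started with 10 uM ATP and stopped with EDTA-containing bead buffer for AlphaScreen detection.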
A general note: Alpha assays give light when donor and acceptor beads are brought close together.

The target of test [15] is Ubiquitin carboxyl-terminal hydrolase 1 (Homo sapiens) (UniProt O94782). The test is described as follows: Inhibitors of USP1/UAF1: Pilot qHTS (AID 504865).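 Note: rhodamine fluorescence freed from ubiquitin-rhodamine substrate followed over time; top concentration of the series differs between compounds; % is set by controls: 0 for no effect and ±100 for the full control effect; nearly all actives have a fitted effect of over 35% in size.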 A digest of the protocol: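 1nM USP1/UAF1 + cpd, 15 min RT; start w/ Ub-Rho 150nM final; kinetic FL 480/540 nm, 6 reads q60 s. Buffer 50mM HEPES pH 7.8, 0.5mM EDTA, 1mM TCEP, 0.01% Tween-20, 0.1 mg/ml BSA.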
For test [16], the target named is Cytochrome P450 3A4 (Homo sapiens) (UniProt P08684). The test is described as follows: qHTS for inhibitors of CYP3A4 against the NCATS DSHEA and TCM libraries (AID 1919971). Note: potency is the fitted concentration of half-maximal effect. A digest of the protocol:
as §1

Test [17] has as its target Cytochrome P450 2C19 (Homo sapiens) (UniProt P33261). The test is described as follows: qHTS for inhibitors of CYP2C19 against the NCATS DSHEA and TCM libraries (AID 1919974).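 Note: luminescence from luciferin released by CYP2C19 oxidation of a pro-luciferin substrate.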 Note: potency is the fitted concentration of half-maximal effect. A digest of the protocol: as §1
The nature of test [18]: qHTS Counterscreen for compound interference against the NCATS DSHEA and TCM libraries (AID 1919978).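 Note: compounds preincubated with 1 µM D-luciferin or buffer before detection reagent; % of control where 0% means no effect.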 Particulars: firefly luciferase detection reagent interference, luminescence. The method, boiled down:
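Luminescence counterscreen for detection-kit interference: compounds at 19.5 nM–39.8 uM final, 15 min RT with 1 uM D-luciferin or buffer only; detection reagent added, 30 min RT, then read.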

A number with no mark means an inactive call. Inconclusive results are not listed. The source made the active and inactive calls. Unless noted, calls come from the whole dose curve; as a rule, active = well fitted curve in the direction sought with a large enough effect; inconclusive = small, poorly fitted or top-dose-only effect, or another doubt; inactive = no such curve, though single readings can be large; an effect the other way counts as inactive or inconclusive.

Chain of Nuclear receptor subfamily 1 group I member 3 (Homo sapiens) (Q14994 whole entry, looked up): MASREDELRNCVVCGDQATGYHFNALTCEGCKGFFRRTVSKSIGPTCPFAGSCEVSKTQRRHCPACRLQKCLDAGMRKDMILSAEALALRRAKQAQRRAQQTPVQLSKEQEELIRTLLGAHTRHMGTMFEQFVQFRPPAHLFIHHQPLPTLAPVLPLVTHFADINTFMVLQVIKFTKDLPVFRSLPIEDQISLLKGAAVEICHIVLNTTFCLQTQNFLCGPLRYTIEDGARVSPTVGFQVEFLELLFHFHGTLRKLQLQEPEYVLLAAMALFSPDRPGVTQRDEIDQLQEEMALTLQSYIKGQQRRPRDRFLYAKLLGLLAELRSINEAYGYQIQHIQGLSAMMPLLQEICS
Chain of Cytochrome P450 2C19 (Homo sapiens) (P33261 whole entry, looked up): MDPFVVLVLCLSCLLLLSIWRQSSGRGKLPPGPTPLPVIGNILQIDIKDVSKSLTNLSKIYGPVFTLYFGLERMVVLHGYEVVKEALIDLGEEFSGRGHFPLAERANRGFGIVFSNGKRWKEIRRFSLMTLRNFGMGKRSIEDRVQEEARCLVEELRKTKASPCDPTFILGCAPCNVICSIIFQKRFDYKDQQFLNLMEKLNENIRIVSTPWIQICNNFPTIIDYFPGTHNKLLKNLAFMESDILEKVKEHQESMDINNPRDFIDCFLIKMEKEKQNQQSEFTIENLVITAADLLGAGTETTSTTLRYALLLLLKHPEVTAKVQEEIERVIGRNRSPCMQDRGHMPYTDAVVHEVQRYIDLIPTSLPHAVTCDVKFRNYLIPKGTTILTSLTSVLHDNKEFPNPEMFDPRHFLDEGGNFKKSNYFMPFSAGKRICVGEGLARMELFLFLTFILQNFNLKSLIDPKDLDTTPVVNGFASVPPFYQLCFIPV
Chain of Cytochrome P450 1A2 (Homo sapiens) (P05177 whole entry, looked up): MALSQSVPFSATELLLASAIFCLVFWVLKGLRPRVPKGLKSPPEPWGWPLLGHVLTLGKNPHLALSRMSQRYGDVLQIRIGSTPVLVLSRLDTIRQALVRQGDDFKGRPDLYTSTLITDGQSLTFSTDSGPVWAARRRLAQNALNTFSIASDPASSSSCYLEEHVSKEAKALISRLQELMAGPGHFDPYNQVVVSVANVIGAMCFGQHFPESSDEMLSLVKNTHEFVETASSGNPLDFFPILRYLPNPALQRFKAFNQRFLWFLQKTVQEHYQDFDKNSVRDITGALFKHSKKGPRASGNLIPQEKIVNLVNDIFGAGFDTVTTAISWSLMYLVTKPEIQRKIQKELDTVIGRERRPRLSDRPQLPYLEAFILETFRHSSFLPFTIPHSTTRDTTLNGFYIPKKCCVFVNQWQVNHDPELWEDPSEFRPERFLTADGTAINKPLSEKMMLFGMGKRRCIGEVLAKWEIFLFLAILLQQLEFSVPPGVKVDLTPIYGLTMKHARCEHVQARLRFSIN
Chain of Cytochrome P450 3A4 (Homo sapiens) (P08684 whole entry, looked up): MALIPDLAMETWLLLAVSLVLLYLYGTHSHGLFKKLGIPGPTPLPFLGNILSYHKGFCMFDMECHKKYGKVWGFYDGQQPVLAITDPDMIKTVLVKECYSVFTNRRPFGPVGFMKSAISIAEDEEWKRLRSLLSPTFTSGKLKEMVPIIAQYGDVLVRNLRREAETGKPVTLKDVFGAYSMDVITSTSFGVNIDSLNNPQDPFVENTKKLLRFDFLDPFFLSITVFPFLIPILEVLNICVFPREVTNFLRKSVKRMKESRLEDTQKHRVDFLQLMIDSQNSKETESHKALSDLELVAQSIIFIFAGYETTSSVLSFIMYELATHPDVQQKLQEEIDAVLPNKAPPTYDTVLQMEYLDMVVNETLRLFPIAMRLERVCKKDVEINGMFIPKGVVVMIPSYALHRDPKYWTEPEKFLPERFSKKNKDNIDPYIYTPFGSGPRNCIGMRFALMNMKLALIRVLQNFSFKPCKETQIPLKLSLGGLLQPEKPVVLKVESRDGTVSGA
Chain of Cytochrome P450 2C9 (Homo sapiens) (P11712 whole entry, looked up): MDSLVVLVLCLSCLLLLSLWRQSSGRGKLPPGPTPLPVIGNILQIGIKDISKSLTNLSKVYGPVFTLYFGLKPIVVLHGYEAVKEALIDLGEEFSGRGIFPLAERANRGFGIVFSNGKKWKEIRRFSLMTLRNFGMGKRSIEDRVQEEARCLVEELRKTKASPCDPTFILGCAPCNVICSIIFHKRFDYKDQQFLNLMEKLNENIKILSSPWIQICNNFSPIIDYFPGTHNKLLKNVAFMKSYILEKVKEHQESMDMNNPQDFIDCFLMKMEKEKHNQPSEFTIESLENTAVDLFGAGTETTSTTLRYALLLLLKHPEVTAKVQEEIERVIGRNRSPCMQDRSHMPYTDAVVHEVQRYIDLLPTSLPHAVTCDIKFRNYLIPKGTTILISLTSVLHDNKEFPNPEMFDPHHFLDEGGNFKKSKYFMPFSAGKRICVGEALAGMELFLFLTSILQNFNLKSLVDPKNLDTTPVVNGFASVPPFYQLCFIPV
Chain of Nuclear receptor subfamily 1 group I member 2 (Homo sapiens) (O75469 whole entry, looked up): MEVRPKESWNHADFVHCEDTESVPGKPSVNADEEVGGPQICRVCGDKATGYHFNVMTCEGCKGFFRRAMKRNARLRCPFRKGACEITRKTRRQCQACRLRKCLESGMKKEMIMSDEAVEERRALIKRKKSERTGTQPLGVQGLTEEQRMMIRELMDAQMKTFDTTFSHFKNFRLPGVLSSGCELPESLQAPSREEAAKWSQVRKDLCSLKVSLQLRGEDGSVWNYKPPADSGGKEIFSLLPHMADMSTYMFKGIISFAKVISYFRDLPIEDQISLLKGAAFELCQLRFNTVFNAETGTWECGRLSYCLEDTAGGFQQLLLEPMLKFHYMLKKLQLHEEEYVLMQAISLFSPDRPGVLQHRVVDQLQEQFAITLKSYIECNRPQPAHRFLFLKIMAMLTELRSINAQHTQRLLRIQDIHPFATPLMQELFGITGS
Chain of Cytochrome P450 2D6 (Homo sapiens) (P10635 whole entry, looked up): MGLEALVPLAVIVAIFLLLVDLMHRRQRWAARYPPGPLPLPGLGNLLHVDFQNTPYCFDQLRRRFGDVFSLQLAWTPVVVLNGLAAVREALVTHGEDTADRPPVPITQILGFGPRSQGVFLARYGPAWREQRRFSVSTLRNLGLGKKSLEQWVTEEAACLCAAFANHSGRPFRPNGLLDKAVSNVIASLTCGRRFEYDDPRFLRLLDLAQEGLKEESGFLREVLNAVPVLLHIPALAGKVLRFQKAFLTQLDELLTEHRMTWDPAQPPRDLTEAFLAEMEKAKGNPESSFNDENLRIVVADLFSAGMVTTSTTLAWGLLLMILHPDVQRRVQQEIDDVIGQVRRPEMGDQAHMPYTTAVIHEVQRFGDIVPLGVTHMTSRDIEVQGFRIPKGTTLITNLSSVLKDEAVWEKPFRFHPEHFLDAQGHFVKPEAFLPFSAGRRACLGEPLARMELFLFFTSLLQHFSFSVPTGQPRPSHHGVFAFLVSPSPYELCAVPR
Chain of Glucocorticoid receptor (Homo sapiens) (P04150 whole entry, looked up): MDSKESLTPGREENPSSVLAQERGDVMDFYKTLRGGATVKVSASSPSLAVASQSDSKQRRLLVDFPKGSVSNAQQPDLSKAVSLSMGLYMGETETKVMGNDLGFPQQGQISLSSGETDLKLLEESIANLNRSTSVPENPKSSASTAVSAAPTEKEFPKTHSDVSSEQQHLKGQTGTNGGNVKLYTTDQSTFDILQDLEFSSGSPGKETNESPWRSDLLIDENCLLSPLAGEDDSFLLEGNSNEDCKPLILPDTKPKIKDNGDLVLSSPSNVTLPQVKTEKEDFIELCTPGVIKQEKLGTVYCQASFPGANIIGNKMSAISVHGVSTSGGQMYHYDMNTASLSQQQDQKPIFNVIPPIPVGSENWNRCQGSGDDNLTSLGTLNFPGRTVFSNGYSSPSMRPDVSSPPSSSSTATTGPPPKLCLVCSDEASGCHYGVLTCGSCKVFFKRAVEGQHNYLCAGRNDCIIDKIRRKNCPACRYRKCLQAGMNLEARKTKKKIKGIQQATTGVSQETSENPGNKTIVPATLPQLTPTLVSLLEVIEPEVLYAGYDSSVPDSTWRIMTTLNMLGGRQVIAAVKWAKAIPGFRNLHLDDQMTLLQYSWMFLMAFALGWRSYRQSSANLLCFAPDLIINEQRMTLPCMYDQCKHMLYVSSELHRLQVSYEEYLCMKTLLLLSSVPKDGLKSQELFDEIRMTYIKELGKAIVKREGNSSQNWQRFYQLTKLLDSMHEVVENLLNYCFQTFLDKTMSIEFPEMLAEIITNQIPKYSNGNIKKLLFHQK
Chain of Ubiquitin carboxyl-terminal hydrolase 1 (Homo sapiens) (O94782 whole entry, looked up): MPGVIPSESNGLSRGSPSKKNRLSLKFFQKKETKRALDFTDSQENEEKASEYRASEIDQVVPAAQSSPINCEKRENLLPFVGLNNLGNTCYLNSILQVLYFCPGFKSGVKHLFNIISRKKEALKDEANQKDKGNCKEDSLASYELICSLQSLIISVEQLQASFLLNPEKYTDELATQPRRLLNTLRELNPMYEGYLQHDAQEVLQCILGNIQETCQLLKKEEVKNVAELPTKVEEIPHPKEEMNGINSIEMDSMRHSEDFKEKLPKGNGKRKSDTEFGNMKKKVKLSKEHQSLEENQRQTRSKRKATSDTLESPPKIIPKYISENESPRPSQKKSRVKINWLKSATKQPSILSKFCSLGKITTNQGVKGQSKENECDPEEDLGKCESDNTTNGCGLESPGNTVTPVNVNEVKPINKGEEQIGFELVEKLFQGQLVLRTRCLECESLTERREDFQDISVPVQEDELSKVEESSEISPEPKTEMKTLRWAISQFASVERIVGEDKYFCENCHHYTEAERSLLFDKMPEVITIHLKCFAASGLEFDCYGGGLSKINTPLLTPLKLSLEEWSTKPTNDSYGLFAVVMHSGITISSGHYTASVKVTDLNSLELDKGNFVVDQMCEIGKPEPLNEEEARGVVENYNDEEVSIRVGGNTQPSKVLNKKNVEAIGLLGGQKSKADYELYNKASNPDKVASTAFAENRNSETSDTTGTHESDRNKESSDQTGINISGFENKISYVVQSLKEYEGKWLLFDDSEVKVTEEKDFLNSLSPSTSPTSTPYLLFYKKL

As to `CC1(C)CC[C@]2(C(=O)O)CC[C@]3(C)C(=CCC4[C@@]5(C)CC[C@H](O)[C@@](C)(CO)C5CC[C@]43C)[C@H]2C1` (stereo not given in full), the call in [1], in [2], in test [4], in test [7], in test [10] and in test [11] was inactive. For the same compound, the Potency result in test [3], in test [5], in test [6], in [8] and in test [9] was “inactive” each time.
On to `Cc1ccccc1-c1ccc2ncnc(-n3ccnc3)c2c1`, for which the Potency in [12] and in [13] was above 46 µM in each case. For the same compound, the Potency result in test [14] and in test [15] was “inactive” each time.
As for `COc1cc(/C=C/c2ccccc2)oc(=O)c1`, the Potency result in test [14], in test [16], in test [5] and in test [6] was “inactive” each time. Besides, the outcome in test [1], in test [2], in [4], in test [7], in [10] and in test [11] was inactive. The Potency was 12.6 µM (active) in test [3] and 7.08 µM (active) in [8].
In the case of `O=C(O)CC(O)(C(=O)O)C(O)C(=O)O` (stereo not given), the outcome in [1], in [2], in [4], in test [7], in [10] and in test [11] was inactive. Also, the Potency result in test [3], in [16], in [5], in test [6], in [17] and in test [8] was “inactive” in each case. The Potency result in test [9] is “inactive”. Moreover, the max response in test [18] was 1.8%.
As for `C[C@@H]1O[C@@H](OC[C@H]2OC(Oc3c(-c4ccc(O)c(O)c4)oc4cc(O)cc(O)c4c3=O)[C@H](O)[C@@H](O)[C@@H]2O)[C@H](O)[C@H](O)[C@H]1O` (stereo not given in full), the compound was classed as inactive in [1], in test [2], in test [4], in [7] and in test [10]. In addition, the Potency result in test [3], in test [16], in test [5], in test [6], in test [17] and in [8] was “inactive” throughout. Besides, in [9], the Potency result was “inactive”.
As for `CC(C)=CCCC(C)(OC1OC(COC2OC(CO)C(O)C2O)C(O)C(O)C1O)C1CCC2(C)C1C(O)CC1C3(C)CCC(OC4OC(CO)C(O)C(O)C4OC4OC(CO)C(O)C(O)C4O)C(C)(C)C3CCC12C` (stereo not given), the outcome in test [1], in test [2], in test [4], in [7], in test [10] and in test [11] was inactive. Also, the Potency entry in test [3], in test [16], in test [5], in [6], in test [17] and in test [8] was “inactive” each time. For the same compound, in test [9], the Potency entry was “inactive”.
With `CC1(C)CC[C@]2(C(=O)O)CC[C@]3(C)C(=CCC4[C@@]5(C)CC[C@@H](O)C(C)(C)C5CC[C@]43C)C2C1` (stereo not given in full), the result in test [1], in test [2], in test [4], in test [7], in [10] and in test [11] was inactive. Besides, the Potency result in [3], in test [5], in [6], in test [17], in [8] and in [9] was “inactive” in each case.
Take `CCCCCCCCCCCCCC(=O)OCC(O)CO` (stereo not given): the compound was called inactive in test [1], in test [2], in [4], in test [7], in [10] and in test [11]. Besides, the Potency result in [3], in test [16], in test [5] and in test [9] was “inactive” in each case.
With `CCCCCCC/C=C/C(=O)CCc1ccc(O)c(OC)c1`, the call in [1], in [2], in test [4], in test [7], in [10] and in test [11] was inactive. Further, in test [3], the Potency result is “inactive”. Also, the Potency was 14.1 µM (active) in test [16]; 10 µM (active) in [5]; 25.1 µM (active) in [6]; 6.31 µM (active) in test [17]; 25.1 µM (active) in [8].
As to `CC(C)(O)[C@@H]1CC[C@](C)([C@@H]2[C@H](O)C[C@]3(C)C4C[C@@H](O[C@H]5O[C@@H](CO)[C@H](O)[C@@H](O)[C@@H]5O)C5C(C)(C)[C@H](O[C@H]6OC[C@H](O)[C@@H](O)[C@@H]6O)CC[C@]56CC46CC[C@@]23C)O1` (stereo not given in full), the compound was classed as inactive in [1], in [2], in test [4], in test [7], in test [10] and in test [11]. For the same compound, the Potency result in [3], in test [16], in [5], in test [6], in test [17] and in [8] was “inactive” throughout. Besides, the Potency entry in test [9] was “inactive”. Further, the max response in [18] is 1.31%.
In the case of `OCC1=C[C@@H](O)[C@@H]2C=CO[C@@H](OC3O[C@H](CO)[C@@H](O)[C@H](O)[C@H]3O)[C@H]12` (stereo not given in full), the compound was classed as inactive in [1], in test [2], in test [4], in test [7], in test [10] and in test [11]. For the same compound, the Potency entry in [3], in test [16], in test [5], in [6], in [17] and in test [8] was “inactive” in each case. Moreover, in test [9], the Potency result was “inactive”.
For the compound `CCCCCCCCCCCCCCCCCCCCCC(=O)O`, the compound was called inactive in test [1], in test [2], in test [4], in [7], in test [10] and in [11]. Also, the Potency result in [3], in test [16], in test [5], in test [6], in [17] and in test [8] was “inactive” throughout. The Potency result in test [9] was “inactive”. The max response in test [18] was 3.78%.
As for `CCCCCC(=O)CC`, the result in test [1], in test [2], in test [4], in test [7], in test [10] and in test [11] was inactive. Moreover, the Potency result in [3], in test [16], in test [5], in test [6], in [17] and in [8] was “inactive” in each case. In test [9], the Potency entry was “inactive”. Also, the max response in test [18] is -3.61%.

(Values after PubChem BioAssay (NCATS).)
